Inconclusive results are not listed. Activity calls are given as the source filed them. How the source made its calls: active means hit-call score of the fitted dose curve at least 0.9, where 1 is the maximum; inconclusive means response in the unintended direction; inactive means score below 0.9.

Test system in the first experiment: not listed separately
In words: ACEA_ER_AUC_viability: ACEA Biosciences xCELLigence Real-Time Cell Analysis on Estrogen Receptor Agonism for Viability (AID 2283782).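 Further: hit means loss of impedance signal meaning reduced cell growth or viability.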 In a few lines: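 Continuous-exposure impedance cell analysis uses T-47D cells in charcoal-stripped serum, eight 1:4 dilutions topping at 100 uM final, biological duplicate. Area under the growth curve at 80 h is fitted against DMSO baseline.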
Take `CO[Si](C)(CCC(F)(F)C(F)(F)C(F)(F)C(F)(F)C(F)(F)C(F)(F)F)OC`: the compound was called inactive.

For the compound `C=CC(=O)OCC(F)(F)C(F)(F)C(F)(F)C(F)(F)C(F)(F)C(F)(F)C(F)(F)C(F)F`, the compound was classed as inactive. For `Oc1ccc(C2(c3ccc(O)c(C4CCCCC4)c3)CCCCC2)cc1C1CCCCC1`, the AC50 is 38.9 µM (active).

As for `CCCCCCCCCCCCCC[P+](CCCC)(CCCC)CCCC`, the AC50 was 1.73 µM (active).

Take `CCCCCCCC/C=C\CCCCCCCC(=O)OCC(O)CO` (stereo unspecified): the AC50 was 50 µM (active). As for `Nc1c(Br)cc([N+](=O)[O-])cc1Br`, the compound was classed as inactive. Consider `CCN=c1cc2oc3cc(NCC)c(C)cc3c(-c3ccccc3C(=O)OCC)c-2cc1C`, for which the AC50 was 5.61 µM (active). For the compound `CCCCOC(=O)[C@H](C)O`, the call was inactive.

`NC(O)(C(F)(F)F)C(F)(F)F`: the compound was classed as inactive. For `CCCCCC/C=C/CCCCCCCC(=O)O`, the AC50 was 50 µM (active). Regarding `CC(C)C(=O)OCc1ccccc1`, the compound was called inactive. Same read-out and setting: the entry for `CN(C(=O)C(F)(F)C(F)(F)C(F)(F)F)[Si](C)(C)C` is “inactive”. On to `CCCCC(CC)COC(=O)c1ccc(N(C)C)cc1` (stereo unspecified), for which the AC50 was 87.8 µM (active). The same measure, in the same setting: the figure for `CCN(CCO)S(=O)(=O)C(F)(F)C(F)(F)C(F)(F)C(F)(F)C(F)(F)C(F)(F)C(F)(F)C(F)(F)F` is 20.2 µM (active). As to `O=S(=O)(O)c1ccc(Cl)cc1`, the call was inactive.

For `Cc1cc(C)c(O)c(C(C)(C)C)c1`, the AC50 was 90.6 µM (active).

On to `CCCCCCCCCCCCC[N+](C)(C)Cc1ccccc1`, for which the concentration at half-maximal activity (AC50) is 7.37 µM (active). Still for that read-out and setting: the figure for `O=C1C=CC(=O)N1c1ccc(Cc2ccc(N3C(=O)C=CC3=O)cc2)cc1` is 25.1 µM (active); for `c1ccc(C[P+](c2ccccc2)(c2ccccc2)c2ccccc2)cc1` it is 83.7 µM (active). For `O=C(O)C(F)(F)C(F)(F)C(F)(F)OC(F)(C(F)(F)F)C(F)(F)F`, the call was inactive.

For the compound `O=C1C=CC(=O)N1c1ccccc1`, the compound was called inactive. On the same count and under the same terms, the entry for `FC(F)(F)C(F)(F)C(F)(F)C(F)(F)C(F)(F)C(F)(F)CC[Si](Cl)(Cl)Cl` is “inactive”; for `C#CC(O)CCC` (stereo unspecified) it is “inactive”. With `COCCOCCC[Si](C)(O[Si](C)(C)C)O[Si](C)(C)C`, the AC50 is 79.6 µM (active). In the case of `O=C1OC(=O)c2ccc3c4c(ccc1c24)C(=O)OC3=O`, the compound was classed as inactive.

Take `O=S(=O)(O)CCC(F)(F)C(F)(F)C(F)(F)C(F)(F)C(F)(F)C(F)(F)C(F)(F)C(F)(F)F`: the compound was classed as inactive.

For `NC(=O)C(F)(F)C(F)(F)C(F)(F)F`, the call was inactive.

Turning to `Nc1cc([N+](=O)[O-])cc(Cl)c1O`, the call was inactive. As for `CCOC(C=C(C)CCC=C(C)C)OCC`, the AC50 was 11.3 µM (active).

Regarding `CCCCCCCCCc1ccc(OCCO)cc1`, the AC50 is 35.2 µM (active). On the same count and under the same terms, to `CCN=C1C=CC(=C(c2ccc(N(CC)CC)cc2)c2ccc(N(CC)CC)cc2)c2ccccc21` belongs 5.37 µM (active); to `CC(O)C#CC(C)O` (stereo unspecified), 26.7 µM (active). The same measure, in the same setting: to `Nc1cccnc1N` belongs 83.2 µM (active).

Regarding `CC1=CC2C3C=CC(C3)C2C1C` (stereo unspecified), the AC50 was 50 µM (active).

In another experiment the target is AR (gene 367) (UniProt P10275). In words: ACEA_AR_agonist_80hr: ACEA Biosciences xCELLigence Real-Time Cell Analysis on Androgen Receptor Agonism for Proliferation (AID 2283783).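 Further: hits increase impedance growth signal above DMSO baseline.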 In a few lines: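 Real-time cell-growth kinetics were recorded by electrode impedance in 22Rv1 cells exposed to test chemicals up to 100 uM final; the 80 h timepoint served as the readout, fitted upward relative to DMSO controls, in biological duplicate.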
AR (gene 367), sequence (P10275 whole entry, looked up): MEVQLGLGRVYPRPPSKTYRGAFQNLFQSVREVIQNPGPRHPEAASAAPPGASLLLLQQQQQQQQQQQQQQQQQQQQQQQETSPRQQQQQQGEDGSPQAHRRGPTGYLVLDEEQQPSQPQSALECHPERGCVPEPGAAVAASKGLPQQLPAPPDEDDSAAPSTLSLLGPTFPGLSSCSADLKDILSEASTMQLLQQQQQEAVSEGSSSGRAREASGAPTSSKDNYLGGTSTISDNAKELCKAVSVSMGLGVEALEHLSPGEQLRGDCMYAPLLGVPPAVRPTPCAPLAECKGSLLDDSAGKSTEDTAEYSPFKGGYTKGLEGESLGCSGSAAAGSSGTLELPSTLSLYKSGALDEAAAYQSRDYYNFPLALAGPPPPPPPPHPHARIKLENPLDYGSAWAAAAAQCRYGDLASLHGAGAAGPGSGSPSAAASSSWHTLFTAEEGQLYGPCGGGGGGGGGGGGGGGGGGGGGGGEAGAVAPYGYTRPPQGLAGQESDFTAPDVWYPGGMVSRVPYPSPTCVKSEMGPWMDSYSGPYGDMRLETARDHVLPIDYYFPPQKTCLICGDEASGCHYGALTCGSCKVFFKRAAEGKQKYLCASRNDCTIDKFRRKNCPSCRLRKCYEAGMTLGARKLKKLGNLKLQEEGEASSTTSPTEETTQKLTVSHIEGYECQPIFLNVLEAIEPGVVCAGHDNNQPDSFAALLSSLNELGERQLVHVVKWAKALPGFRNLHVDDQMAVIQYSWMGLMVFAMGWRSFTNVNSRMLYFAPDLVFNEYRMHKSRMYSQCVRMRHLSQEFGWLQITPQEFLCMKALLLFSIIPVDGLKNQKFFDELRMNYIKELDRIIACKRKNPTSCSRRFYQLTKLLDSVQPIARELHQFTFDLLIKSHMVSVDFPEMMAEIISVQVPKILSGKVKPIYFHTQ
On to `CCCCCCCCCCCCCC[P+](CCCC)(CCCC)CCCC`, for which the result was inactive.

For the compound `CCCCCCCC/C=C\CCCCCCCC(=O)OCC(O)CO` (stereo unspecified), the AC50 was 27.9 µM (active). On to `CCN=c1cc2oc3cc(NCC)c(C)cc3c(-c3ccccc3C(=O)OCC)c-2cc1C`, for which the outcome was inactive. Regarding `OCC1CCCO1` (stereo unspecified), the AC50 was 0.585 µM (active). As to `F[Si-2](F)(F)(F)(F)F`, the call was inactive. Still for that read-out and setting: the entry for `COCCOCCC[Si](C)(O[Si](C)(C)C)O[Si](C)(C)C` is “inactive”.

Test system in a further experiment: not listed separately
The experiment in a line: STM_H9_NormalizedViability: Cytotoxicity Assessment at 120 hours in the Stemina devTOX quickPredict H9 human embryonic stem cell (hESC)-based Assay (AID 2283784). In a few lines: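 Viability endpoint: background-corrected CellTiter-Fluor RFU expressed relative to the 0.1% DMSO mean on each plate. Undifferentiated H9 cells were treated with daily re-dosing and media change, and loss of signal was fitted.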
`CCN=c1cc2oc3cc(NCC)c(C)cc3c(-c3ccccc3C(=O)OCC)c-2cc1C`: the AC50 was 116 nM (active). `CCCCC(CC)COC(=O)c1ccc(N(C)C)cc1` (stereo unspecified): the outcome was inactive. As for `CCN=C1C=CC(=C(c2ccc(N(CC)CC)cc2)c2ccc(N(CC)CC)cc2)c2ccccc21`, the AC50 was 165 nM (active).

Another experiment addresses AR (gene 367) (UniProt P10275). The experiment in a line: ACEA_AR_antagonist_80hr: ACEA Biosciences xCELLigence Real-Time Cell Analysis on Androgen Receptor Antagonism for Proliferation (AID 2283787).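 Further: 22Rv1 human prostate cancer cells with growth followed by electrical impedance; hits lower the impedance growth signal relative to DMSO.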 In a few lines: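 Using 22Rv1 cells held in assay medium, we dosed compounds (100 uM maximum final, 1:4 serial, eight points, 0.5% DMSO at top) and recorded cell-electrode impedance; the 80 hr timepoint was analyzed against DMSO.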
Take `CCCCCCCCCCCCCC[P+](CCCC)(CCCC)CCCC`: the AC50 is 43.6 nM (active).

On to `CCCCCCCC/C=C\CCCCCCCC(=O)OCC(O)CO` (stereo unspecified), for which the result was inactive. Regarding `CCN=c1cc2oc3cc(NCC)c(C)cc3c(-c3ccccc3C(=O)OCC)c-2cc1C`, the half-maximal activity concentration (AC50) is 43.6 nM (active). As for `CCCCCCCCCCCCC[N+](C)(C)Cc1ccccc1`, the AC50 is 4670 nM (active).

Turning to `F[Si-2](F)(F)(F)(F)F`, the call was inactive. For `O=C1C=CC(=O)N1c1ccccc1`, the compound was classed as inactive. In the case of `CCCCCCCCCc1ccc(OCCO)cc1`, the AC50 was 16600 nM (active). With `CCN=C1C=CC(=C(c2ccc(N(CC)CC)cc2)c2ccc(N(CC)CC)cc2)c2ccccc21`, the AC50 is 131 nM (active).

For orientation: AC50 means the concentration giving half of the maximal activity seen.
